Source: PubChem BioAssay
Records with an inconclusive call do not appear. Calls of active or inactive are those of the source. Unless noted, the limit is not given here; nearly all actives have AC50 up to about 26 µM.

Columns and labels:
[1] = growth inhibition of DIPG glioma cells, dose response, cell-based, SU-DIPG-XVII, MIPE5.0, CellTiter-Glo, qHTS (AID 1347060); settings: SU-DIPG-XVII viability, CellTiter-Glo ATP luminescence;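 as to AC50: cells exposed to compound for 48 hours before viability readout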
[2] = growth inhibition of DIPG glioma cells, dose response, cell-based, SU-DIPG-XIII, MIPE4.0, CellTiter-Glo, qHTS (AID 1347061; cut-off not given, nearly all actives have AC50 up to about 37 µM;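 also: cells exposed to compound for 48 hours before readout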); settings: SU-DIPG-XIII viability, CellTiter-Glo ATP luminescence
[3] = growth inhibition of DIPG glioma cells, dose response, cell-based, JHH-DIPG-1, MIPE4.0, CellTiter-Glo, qHTS (AID 1347062; cut-off not given, nearly all actives have AC50 up to about 27 µM;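 as to AC50: cells exposed to compound for two days before readout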); settings: JHH-DIPG-1 viability, CellTiter-Glo ATP luminescence
[4] = growth inhibition of DIPG glioma cells, dose response, cell-based, SU-DIPG-IV, MIPE4.0, CellTiter-Glo, qHTS (AID 1347063; cut-off not given, nearly all actives have AC50 up to about 30 µM;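 also: compound exposure lasted 48 hours before the viability readout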); settings: SU-DIPG-IV viability, CellTiter-Glo ATP luminescence
[5] = growth inhibition of DIPG glioma cells, dose response, cell-based, SU-DIPG-XIII, MIPE5.0, CellTiter-Glo, qHTS (AID 1347064; cut-off not given, nearly all actives have AC50 up to about 23 µM;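 as to AC50: cells exposed to compound for 48 hours before the viability read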); settings: SU-DIPG-XIII viability, CellTiter-Glo ATP luminescence
[6] = viability loss in pontine glioma line – cell-based, SU-DIPG-XXV, MIPE5.0, CellTiter-Glo, qHTS, dose response (AID 1347065); settings: CellTiter-Glo ATP luminescence;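 also: cells exposed to compound for 48 hours before ATP readout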
[7] = JHH-DIPG-1 glioma cell viability, MIPE5.0 library, CellTiter-Glo luminescence, qHTS (AID 1347067); settings: JHH-DIPG-1 glioma viability, CellTiter-Glo ATP luminescence;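 also: cells exposed to compound for 48 hours before readout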
[8] = SU-DIPG-XXV glioma cell viability, MIPE5.0 library, qHTS (AID 1347068; cut-off not given, nearly all actives have IC50 up to about 30 µM;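 as to IC50: cells exposed to compound for 48 hours before viability readout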)
[9] = modifiers of HSF1 nuclear foci, imaging, Selleck Cancer Library (AID 1347162; in the data active = plate-normalised HSF1 focus index below about 0.46); settings: human cells, at 10 µM; SSMD: measured here: HSF1 foci SSMD mean; cell count: measured here: cell number; plate-normalised HSF1 focus index: stronger effect = lower value
[10] = sensitizers of A549 cells to miR-34 induction, primary screen, imaging, A549 dox-inducible miR-34, nuclei and caspase counts (AID 1347080;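 active = compounds whose cell count with miR-34 switched on is under 0.7 times the count with it off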); settings: A549 miR-34 inducible, Hoechst nuclei count, 48 h
[11] = survival rescue of mitochondrial mutant cells in low glucose, primary screen, MELAS cybrids, Rieske KO mouse fibroblasts, CellTiter-Glo (AID 1508586;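 active = mean z-score across replicates of 1.96 or higher in either the MELAS or the Rieske mutant cell line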;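 also: z relative to plate mean and SD of compound and empty wells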)
[12] = SU-DIPG-VI glioma cell viability, MIPE4.0 library, CellTiter-Glo luminescence, qHTS (AID 1347066; cut-off not given, nearly all actives have AC50 up to about 30 µM;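 also: cells exposed to compound for 48 hours before readout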); settings: CellTiter-Glo ATP luminescence
[13] = stronger effect = lower value, cell number ratio, induced over uninduced
[14] = measured here: relative caspase fold change +Dox/-Dox
[15] = measured here: total cells with miR-34 induction, stronger effect = lower value
[16] = measured here: total cells without miR-34 induction
[17] = MELAS cybrid survival, CellTiter-Glo 48 h, stronger effect = higher value
[18] = Rieske KO mouse fibroblast survival, CellTiter-Glo 72 h

In the case of COc1cc2c(cc1OC)CN(CCc1ccc(NC(=O)c3cccc4c(=O)c5cccc(OC)c5[nH]c34)cc1)CC2, the outcome [1] is reported as “inactive”, the AC50 [2] is reported as 8330 nM (active) and the outcome [3] is reported as “inactive”. The outcome [4] was “inactive”, the outcome [5] was “inactive” and the outcome [6] was “inactive”. The outcome [7] was “inactive”, the outcome [8] was “inactive” and the SSMD [9] was 4.27. The cell count [9] was 6980 and the plate-normalised HSF1 focus index [9] was 1.26 (inactive).
In the case of CC1(C)CC(=O)c2c(C(F)(F)F)nn(-c3ccc(C(N)=O)c(NC4CCC(OC(=O)CN)CC4)c3)c2C1 (centres undefined), the AC50 [1] is reported as 186 nM (active), the AC50 [2] is reported as 662 nM (active) and the AC50 [3] is reported as 148 nM (active). For the same molecule, the AC50 [4] was 418 nM (active), the AC50 [5] was 417 nM (active) and the AC50 [6] was 235 nM (active). For the same molecule, the AC50 [7] was 166 nM (active), the IC50 [8] was 263 nM (active) and the fold change [10, 13] was 1.04 (inactive). It also gave a fold change [10, 14] of 0.875, a cell count [10, 15] of 2840 and a cell count [10, 16] of 2740. For the same molecule, the z-score [11, 17] was 2.47 (active) and the z-score [11, 18] was -1.59.
In the case of CCc1c(O)cc(O)c(C(=O)c2ccc(OCCN3CCOCC3)c(OC)c2)c1CC(=O)N(CCOC)CCOC, the AC50 [1] is reported as 235 nM (active), the AC50 [2] is reported as 3320 nM (active) and the AC50 [3] is reported as 372 nM (active). The AC50 [4] was 1320 nM (active), the AC50 [5] was 833 nM (active) and the AC50 [6] was 742 nM (active). For the same molecule, the AC50 [7] was 742 nM (active), the outcome [8] was “inactive” and the fold change [10, 13] was 1.03 (inactive). For the same molecule, the fold change [10, 14] was 0.454, the cell count [10, 15] was 3640 and the cell count [10, 16] was 3520. The z-score [11, 17] was -0.316 (inactive) and the z-score [11, 18] was 0.722.
In the case of Cc1cncc2cccc(S(=O)(=O)N3CCCN(C(=O)CN)C[C@@H]3C)c12, the outcome [1] is reported as “inactive”, the outcome [2] is reported as “inactive” and the outcome [3] is reported as “inactive”. The AC50 [4] was 372 nM (active), the outcome [5] was “inactive” and the outcome [12] was “inactive”. For the same molecule, the outcome [7] was “inactive”.
For O=C(CCN1CCN(C(=O)OCc2cc(Cl)cc(Cl)c2)CC1)c1ccc2[nH]c(=O)oc2c1, the AC50 [1] was 20900 nM (active), the outcome [2] was “inactive” and the outcome [3] was “inactive”. For the same molecule, the outcome [4] was “inactive”, the AC50 [5] was 23500 nM (active) and the outcome [12] was “inactive”. The AC50 [7] was 16600 nM (active) and the outcome [8] was “inactive”.
